Experimental data: publication PMC7862700, “An all-to-all approach to the identification of sequence-specific readers for epigenetic DNA modifications on cytosine”

Columns and labels:
Assay in all cases: DAPPL (digital affinity profiling via proximity ligation, sequencing); 10 mM Tris-HCl pH 7.5, 50 mM NaCl, 1 mM DTT, 4% glycerol, room temperature, 30 min; GST-TFs on glutathione beads, 16-mer random dsDNA library, 0.1% formaldehyde crosslink after washing; high values mean tight binding
Conditions in all cases: protein: recombinant; tags: N-terminal GST; dsDNA, one strand shown
ERF = molecular target: T1, ERF (Homo sapiens, UniProt P50548 1-548)
T1 sequence: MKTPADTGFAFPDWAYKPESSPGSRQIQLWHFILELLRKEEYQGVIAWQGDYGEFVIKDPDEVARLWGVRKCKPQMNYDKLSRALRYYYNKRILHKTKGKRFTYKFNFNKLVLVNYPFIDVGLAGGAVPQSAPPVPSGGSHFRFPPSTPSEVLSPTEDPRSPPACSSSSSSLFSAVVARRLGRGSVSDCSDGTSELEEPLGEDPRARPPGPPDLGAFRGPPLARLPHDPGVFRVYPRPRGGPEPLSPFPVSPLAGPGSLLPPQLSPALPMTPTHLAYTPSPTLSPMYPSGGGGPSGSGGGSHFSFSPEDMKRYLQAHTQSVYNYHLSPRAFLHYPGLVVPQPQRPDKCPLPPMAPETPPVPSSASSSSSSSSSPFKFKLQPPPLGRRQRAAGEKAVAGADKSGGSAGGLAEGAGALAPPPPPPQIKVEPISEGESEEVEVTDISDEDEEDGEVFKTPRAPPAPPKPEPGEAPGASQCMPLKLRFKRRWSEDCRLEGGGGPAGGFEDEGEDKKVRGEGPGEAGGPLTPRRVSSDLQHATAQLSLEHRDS
In short: (§1)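 Pools of DNA-barcoded human transcription factors, expressed in yeast as GST fusions on glutathione beads and combined with a tag-only sample, were incubated with 200 nmole of a 16-mer random double-stranded DNA library. Incubation took 30 min at room temperature in Tris/NaCl/DTT/glycerol buffer and was followed by washing, 0.1% formaldehyde crosslinking, proximity ligation (BsaI/T4 ligase, 1 h, 37 °C), PCR amplification and sequencing on an Illumina NextSeq500. Binding signal is the ratio of a hexamer's read frequency for a factor to its frequency for the tag-only sample.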

ETV3L = molecular target: T2, ETV3L (Homo sapiens, UniProt Q6ZN32 1-361)
T2 sequence: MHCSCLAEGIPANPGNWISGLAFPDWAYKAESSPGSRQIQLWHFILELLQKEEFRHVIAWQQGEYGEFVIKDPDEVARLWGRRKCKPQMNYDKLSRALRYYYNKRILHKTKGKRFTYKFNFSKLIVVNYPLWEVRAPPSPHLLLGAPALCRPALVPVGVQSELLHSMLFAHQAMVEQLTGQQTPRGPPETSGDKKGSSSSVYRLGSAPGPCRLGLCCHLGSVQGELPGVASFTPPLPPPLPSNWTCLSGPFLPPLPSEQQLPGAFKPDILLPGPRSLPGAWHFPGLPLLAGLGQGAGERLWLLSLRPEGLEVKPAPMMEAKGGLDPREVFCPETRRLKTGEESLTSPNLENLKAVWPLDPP
In short: as §1

ETS2 = molecular target: T3, ETS2 (Homo sapiens, UniProt P15036 1-469)
T3 sequence: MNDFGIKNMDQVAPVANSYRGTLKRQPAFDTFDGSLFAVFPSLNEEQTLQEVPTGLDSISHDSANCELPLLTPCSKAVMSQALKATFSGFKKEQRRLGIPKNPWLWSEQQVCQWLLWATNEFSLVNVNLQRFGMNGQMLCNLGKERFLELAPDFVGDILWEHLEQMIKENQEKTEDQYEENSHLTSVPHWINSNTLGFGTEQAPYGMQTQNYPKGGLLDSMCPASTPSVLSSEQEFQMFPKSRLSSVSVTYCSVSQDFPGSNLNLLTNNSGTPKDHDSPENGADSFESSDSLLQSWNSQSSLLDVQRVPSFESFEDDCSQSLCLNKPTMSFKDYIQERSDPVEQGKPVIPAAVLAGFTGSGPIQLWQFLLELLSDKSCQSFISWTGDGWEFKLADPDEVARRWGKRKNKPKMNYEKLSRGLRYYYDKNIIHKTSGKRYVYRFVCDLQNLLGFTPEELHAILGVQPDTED
In short: as §1

SPDEF = molecular target: T4, SPDEF (Homo sapiens, UniProt O95238 1-335)
T4 sequence: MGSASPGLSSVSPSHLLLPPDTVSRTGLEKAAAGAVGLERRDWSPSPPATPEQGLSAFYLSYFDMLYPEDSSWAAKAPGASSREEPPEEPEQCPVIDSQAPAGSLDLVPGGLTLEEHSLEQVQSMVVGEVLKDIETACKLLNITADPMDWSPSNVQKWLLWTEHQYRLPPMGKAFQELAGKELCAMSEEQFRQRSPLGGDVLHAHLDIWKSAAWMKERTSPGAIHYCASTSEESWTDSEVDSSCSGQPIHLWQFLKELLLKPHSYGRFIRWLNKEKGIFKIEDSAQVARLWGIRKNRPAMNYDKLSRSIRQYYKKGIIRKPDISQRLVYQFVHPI
In short: as §1

ETV7 = molecular target: T5, ETV7 (Homo sapiens, UniProt Q9Y603 1-341)
T5 sequence: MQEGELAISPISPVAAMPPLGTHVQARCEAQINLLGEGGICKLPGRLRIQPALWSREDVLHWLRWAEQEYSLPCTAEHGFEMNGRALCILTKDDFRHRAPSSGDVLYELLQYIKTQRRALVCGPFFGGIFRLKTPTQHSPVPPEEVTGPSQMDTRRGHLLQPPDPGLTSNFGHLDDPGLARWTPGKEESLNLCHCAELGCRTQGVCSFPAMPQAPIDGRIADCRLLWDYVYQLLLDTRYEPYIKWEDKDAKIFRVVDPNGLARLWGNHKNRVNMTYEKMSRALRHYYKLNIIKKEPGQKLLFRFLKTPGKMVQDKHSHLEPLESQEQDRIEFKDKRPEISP
In short: as §1

ELF5 = molecular target: T6, ELF5 (Homo sapiens, UniProt Q9UKW6-2 1-255)
T6 sequence: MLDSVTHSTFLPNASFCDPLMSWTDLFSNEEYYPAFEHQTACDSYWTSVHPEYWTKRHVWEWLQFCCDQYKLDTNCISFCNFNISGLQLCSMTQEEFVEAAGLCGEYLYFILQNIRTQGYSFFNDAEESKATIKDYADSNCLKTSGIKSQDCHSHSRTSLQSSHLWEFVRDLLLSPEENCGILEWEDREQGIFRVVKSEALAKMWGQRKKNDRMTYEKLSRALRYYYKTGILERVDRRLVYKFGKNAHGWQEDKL
In short: as §1

ETV3 = molecular target: T7, ETV3 (Homo sapiens, UniProt P41162-2 1-143)
T7 sequence: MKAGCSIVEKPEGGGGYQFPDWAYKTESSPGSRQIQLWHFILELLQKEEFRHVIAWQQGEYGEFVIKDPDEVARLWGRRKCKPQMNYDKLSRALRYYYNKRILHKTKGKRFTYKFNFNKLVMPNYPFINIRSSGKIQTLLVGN
In short: as §1

ETV6 = ETV6 (Homo sapiens, UniProt P41212 1-452)
In short: as §1

ETV6, sequence (P41212 whole entry): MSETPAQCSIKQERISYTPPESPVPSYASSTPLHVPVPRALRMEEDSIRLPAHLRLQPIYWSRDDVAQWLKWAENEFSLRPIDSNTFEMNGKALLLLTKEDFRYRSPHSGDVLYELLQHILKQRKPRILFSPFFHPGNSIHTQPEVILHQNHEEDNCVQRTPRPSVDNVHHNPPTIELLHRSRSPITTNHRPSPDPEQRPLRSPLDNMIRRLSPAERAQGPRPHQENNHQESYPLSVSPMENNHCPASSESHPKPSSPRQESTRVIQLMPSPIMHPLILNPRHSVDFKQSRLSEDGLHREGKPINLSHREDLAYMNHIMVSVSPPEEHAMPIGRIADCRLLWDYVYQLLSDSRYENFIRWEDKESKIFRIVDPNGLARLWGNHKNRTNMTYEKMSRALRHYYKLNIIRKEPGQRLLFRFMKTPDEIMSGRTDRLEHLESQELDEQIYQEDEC

Sequence | binding signal (ERF) | binding signal (ETV3L) | binding signal (ETS2) | binding signal (SPDEF) | binding signal (ETV7) | binding signal (ELF5) | binding signal (ETV3) | binding signal (ETV6)
CTAAGA | 1.08 fold enrichment (6-mer frequency, TF over GST control) | 1.21 fold enrichment (6-mer frequency, TF over GST control) | 1.17 fold enrichment (6-mer frequency, TF over GST control) | 1.15 fold enrichment (6-mer frequency, TF over GST control) | 1.25 fold enrichment (6-mer frequency, TF over GST control) | 1.2 fold enrichment (6-mer frequency, TF over GST control) | 1.17 fold enrichment (6-mer frequency, TF over GST control) | 1.23 fold enrichment (6-mer frequency, TF over GST control)
TGAATT | 1.14 fold enrichment (6-mer frequency, TF over GST control) | 1.17 fold enrichment (6-mer frequency, TF over GST control) | 1.16 fold enrichment (6-mer frequency, TF over GST control) | 1.11 fold enrichment (6-mer frequency, TF over GST control) | 1.21 fold enrichment (6-mer frequency, TF over GST control) | 1.13 fold enrichment (6-mer frequency, TF over GST control) | 1.16 fold enrichment (6-mer frequency, TF over GST control) | 1.03 fold enrichment (6-mer frequency, TF over GST control)
ATGACT | 1.36 fold enrichment (6-mer frequency, TF over GST control) | 1.47 fold enrichment (6-mer frequency, TF over GST control) | 1.42 fold enrichment (6-mer frequency, TF over GST control) | 1.29 fold enrichment (6-mer frequency, TF over GST control) | 1.38 fold enrichment (6-mer frequency, TF over GST control) | 1.32 fold enrichment (6-mer frequency, TF over GST control) | 1.27 fold enrichment (6-mer frequency, TF over GST control) | 1.3 fold enrichment (6-mer frequency, TF over GST control)
AGATTC | 1.05 fold enrichment (6-mer frequency, TF over GST control) | 1.23 fold enrichment (6-mer frequency, TF over GST control) | 1.08 fold enrichment (6-mer frequency, TF over GST control) | 1.17 fold enrichment (6-mer frequency, TF over GST control) | 1.18 fold enrichment (6-mer frequency, TF over GST control) | 1.09 fold enrichment (6-mer frequency, TF over GST control) | 1.15 fold enrichment (6-mer frequency, TF over GST control) | 1.22 fold enrichment (6-mer frequency, TF over GST control)
GCTATA | 1.16 fold enrichment (6-mer frequency, TF over GST control) | 1.08 fold enrichment (6-mer frequency, TF over GST control) | 1.14 fold enrichment (6-mer frequency, TF over GST control) | 1.21 fold enrichment (6-mer frequency, TF over GST control) | 1.18 fold enrichment (6-mer frequency, TF over GST control) | 1.15 fold enrichment (6-mer frequency, TF over GST control) | 1.18 fold enrichment (6-mer frequency, TF over GST control) | 1.14 fold enrichment (6-mer frequency, TF over GST control)
GTCTTT | 1.27 fold enrichment (6-mer frequency, TF over GST control) | 1.27 fold enrichment (6-mer frequency, TF over GST control) | 1.26 fold enrichment (6-mer frequency, TF over GST control) | 1.17 fold enrichment (6-mer frequency, TF over GST control) | 1.28 fold enrichment (6-mer frequency, TF over GST control) | 1.31 fold enrichment (6-mer frequency, TF over GST control) | 1.26 fold enrichment (6-mer frequency, TF over GST control) | 1.24 fold enrichment (6-mer frequency, TF over GST control)
ATTCAT | 1.14 fold enrichment (6-mer frequency, TF over GST control) | 1.27 fold enrichment (6-mer frequency, TF over GST control) | 1.13 fold enrichment (6-mer frequency, TF over GST control) | 1.07 fold enrichment (6-mer frequency, TF over GST control) | 1.18 fold enrichment (6-mer frequency, TF over GST control) | 1.1 fold enrichment (6-mer frequency, TF over GST control) | 1.19 fold enrichment (6-mer frequency, TF over GST control) | 1.11 fold enrichment (6-mer frequency, TF over GST control)
AAATTT | 1.43 fold enrichment (6-mer frequency, TF over GST control) | 1.4 fold enrichment (6-mer frequency, TF over GST control) | 1.35 fold enrichment (6-mer frequency, TF over GST control) | 1.15 fold enrichment (6-mer frequency, TF over GST control) | 1.36 fold enrichment (6-mer frequency, TF over GST control) | 1.43 fold enrichment (6-mer frequency, TF over GST control) | 1.27 fold enrichment (6-mer frequency, TF over GST control) | 1.37 fold enrichment (6-mer frequency, TF over GST control)
GTTATT | 1.12 fold enrichment (6-mer frequency, TF over GST control) | 1.13 fold enrichment (6-mer frequency, TF over GST control) | 1.14 fold enrichment (6-mer frequency, TF over GST control) | 1.04 fold enrichment (6-mer frequency, TF over GST control) | 1.29 fold enrichment (6-mer frequency, TF over GST control) | 1.21 fold enrichment (6-mer frequency, TF over GST control) | 1.2 fold enrichment (6-mer frequency, TF over GST control) | 1.2 fold enrichment (6-mer frequency, TF over GST control)
TTCAAC | 1.31 fold enrichment (6-mer frequency, TF over GST control) | 1.16 fold enrichment (6-mer frequency, TF over GST control) | 1.29 fold enrichment (6-mer frequency, TF over GST control) | 1.28 fold enrichment (6-mer frequency, TF over GST control) | 1.19 fold enrichment (6-mer frequency, TF over GST control) | 1.27 fold enrichment (6-mer frequency, TF over GST control) | 1.32 fold enrichment (6-mer frequency, TF over GST control) | 1.19 fold enrichment (6-mer frequency, TF over GST control)
ATGGAT | 1.09 fold enrichment (6-mer frequency, TF over GST control) | 1.16 fold enrichment (6-mer frequency, TF over GST control) | 1.09 fold enrichment (6-mer frequency, TF over GST control) | 1.01 fold enrichment (6-mer frequency, TF over GST control) | 1.16 fold enrichment (6-mer frequency, TF over GST control) | 1.06 fold enrichment (6-mer frequency, TF over GST control) | 1.11 fold enrichment (6-mer frequency, TF over GST control) | 1.09 fold enrichment (6-mer frequency, TF over GST control)
ACTGCT | 1.27 fold enrichment (6-mer frequency, TF over GST control) | 1.41 fold enrichment (6-mer frequency, TF over GST control) | 1.38 fold enrichment (6-mer frequency, TF over GST control) | 1.26 fold enrichment (6-mer frequency, TF over GST control) | 1.4 fold enrichment (6-mer frequency, TF over GST control) | 1.33 fold enrichment (6-mer frequency, TF over GST control) | 1.42 fold enrichment (6-mer frequency, TF over GST control) | 1.33 fold enrichment (6-mer frequency, TF over GST control)
CTACCT | 1.74 fold enrichment (6-mer frequency, TF over GST control) | 1.53 fold enrichment (6-mer frequency, TF over GST control) | 1.45 fold enrichment (6-mer frequency, TF over GST control) | 1.45 fold enrichment (6-mer frequency, TF over GST control) | 1.22 fold enrichment (6-mer frequency, TF over GST control) | 1.59 fold enrichment (6-mer frequency, TF over GST control) | 1.44 fold enrichment (6-mer frequency, TF over GST control) | 1.51 fold enrichment (6-mer frequency, TF over GST control)
TTTACA | 1.28 fold enrichment (6-mer frequency, TF over GST control) | 1.23 fold enrichment (6-mer frequency, TF over GST control) | 1.25 fold enrichment (6-mer frequency, TF over GST control) | 1.15 fold enrichment (6-mer frequency, TF over GST control) | 1.22 fold enrichment (6-mer frequency, TF over GST control) | 1.22 fold enrichment (6-mer frequency, TF over GST control) | 1.22 fold enrichment (6-mer frequency, TF over GST control) | 1.17 fold enrichment (6-mer frequency, TF over GST control)
CTCGAC | 1.48 fold enrichment (6-mer frequency, TF over GST control) | 1.37 fold enrichment (6-mer frequency, TF over GST control) | 1.45 fold enrichment (6-mer frequency, TF over GST control) | 1.42 fold enrichment (6-mer frequency, TF over GST control) | 1.37 fold enrichment (6-mer frequency, TF over GST control) | 1.38 fold enrichment (6-mer frequency, TF over GST control) | 1.45 fold enrichment (6-mer frequency, TF over GST control) | 1.63 fold enrichment (6-mer frequency, TF over GST control)
